# Paper PMC7862700, “An all-to-all approach to the identification of sequence-specific readers for epigenetic DNA modifications on cytosine”
# What was measured:
# Assay in all cases: DAPPL (digital affinity profiling via proximity ligation, sequencing); 10 mM Tris-HCl pH 7.5, 50 mM NaCl, 1 mM DTT, 4% glycerol, room temperature, 30 min; GST-TFs on glutathione beads, 16-mer random dsDNA library, 0.1% formaldehyde crosslink after washing; high values mean tight binding
# Settings in all cases: protein: recombinant; tags: N-terminal GST; dsDNA, one strand shown
# [1] = target: T1, FLI1 (Homo sapiens, UniProt Q01543 1-452)
# T1 sequence: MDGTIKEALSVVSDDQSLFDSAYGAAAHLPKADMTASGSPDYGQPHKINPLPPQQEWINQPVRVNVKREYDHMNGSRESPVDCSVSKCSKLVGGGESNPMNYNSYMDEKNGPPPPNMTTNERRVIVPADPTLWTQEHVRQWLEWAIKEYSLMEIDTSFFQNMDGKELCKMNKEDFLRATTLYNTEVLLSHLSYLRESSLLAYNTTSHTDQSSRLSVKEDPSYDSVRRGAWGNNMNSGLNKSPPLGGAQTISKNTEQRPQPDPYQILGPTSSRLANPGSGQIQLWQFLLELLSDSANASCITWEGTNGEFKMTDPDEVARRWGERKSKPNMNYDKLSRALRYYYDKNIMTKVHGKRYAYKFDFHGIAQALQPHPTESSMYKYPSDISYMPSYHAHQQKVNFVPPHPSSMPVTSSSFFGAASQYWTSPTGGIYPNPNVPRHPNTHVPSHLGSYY
# Method in brief: (§1)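 Human transcription factors fused to GST were expressed in yeast, captured on glutathione beads, given DNA barcodes and pooled with a GST-only negative control. Pools were incubated with 200 nmole of a 16-mer random double-stranded DNA library in Tris/NaCl/DTT/glycerol buffer at room temperature for 30 min. They were then washed, crosslinked with 0.1% formaldehyde, proximity-ligated (BsaI/T4 ligase, 1 h, 37 °C), PCR-amplified and sequenced on an Illumina NextSeq500. Binding signal is each 6-mer's read frequency for a factor divided by its frequency for the GST control.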
# [2] = target: T2, ELK1 (Homo sapiens, UniProt P19419 1-428)
# T2 sequence: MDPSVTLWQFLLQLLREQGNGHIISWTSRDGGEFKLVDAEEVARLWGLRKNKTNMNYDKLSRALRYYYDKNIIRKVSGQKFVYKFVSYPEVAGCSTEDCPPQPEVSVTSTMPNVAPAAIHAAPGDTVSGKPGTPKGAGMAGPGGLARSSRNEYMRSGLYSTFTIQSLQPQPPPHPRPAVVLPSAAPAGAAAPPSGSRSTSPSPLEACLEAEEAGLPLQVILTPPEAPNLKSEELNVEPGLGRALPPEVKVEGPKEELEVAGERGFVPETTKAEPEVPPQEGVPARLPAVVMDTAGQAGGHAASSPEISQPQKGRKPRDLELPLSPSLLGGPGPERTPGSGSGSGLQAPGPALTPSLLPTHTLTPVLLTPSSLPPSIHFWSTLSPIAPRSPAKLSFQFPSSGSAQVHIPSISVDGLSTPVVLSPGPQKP
# Method in brief: as §1
# [3] = target: T3, ERG (Homo sapiens, UniProt P11308 1-479)
# T3 sequence: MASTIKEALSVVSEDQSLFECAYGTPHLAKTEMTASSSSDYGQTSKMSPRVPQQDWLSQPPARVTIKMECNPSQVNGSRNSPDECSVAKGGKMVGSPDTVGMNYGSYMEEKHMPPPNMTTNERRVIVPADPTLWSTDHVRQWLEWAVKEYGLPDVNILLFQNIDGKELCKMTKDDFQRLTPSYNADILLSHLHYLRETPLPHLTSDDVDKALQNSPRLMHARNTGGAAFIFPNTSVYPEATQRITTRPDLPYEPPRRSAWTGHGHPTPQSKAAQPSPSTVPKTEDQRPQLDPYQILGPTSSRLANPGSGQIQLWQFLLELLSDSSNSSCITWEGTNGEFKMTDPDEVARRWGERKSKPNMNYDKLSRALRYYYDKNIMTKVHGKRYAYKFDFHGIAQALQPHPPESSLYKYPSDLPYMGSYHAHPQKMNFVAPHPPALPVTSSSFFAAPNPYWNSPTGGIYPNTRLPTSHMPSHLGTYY
# Method in brief: as §1
# [4] = target: ELF1 (Homo sapiens, UniProt P32519 1-619)
# Chain of ELF1 (P32519 whole entry): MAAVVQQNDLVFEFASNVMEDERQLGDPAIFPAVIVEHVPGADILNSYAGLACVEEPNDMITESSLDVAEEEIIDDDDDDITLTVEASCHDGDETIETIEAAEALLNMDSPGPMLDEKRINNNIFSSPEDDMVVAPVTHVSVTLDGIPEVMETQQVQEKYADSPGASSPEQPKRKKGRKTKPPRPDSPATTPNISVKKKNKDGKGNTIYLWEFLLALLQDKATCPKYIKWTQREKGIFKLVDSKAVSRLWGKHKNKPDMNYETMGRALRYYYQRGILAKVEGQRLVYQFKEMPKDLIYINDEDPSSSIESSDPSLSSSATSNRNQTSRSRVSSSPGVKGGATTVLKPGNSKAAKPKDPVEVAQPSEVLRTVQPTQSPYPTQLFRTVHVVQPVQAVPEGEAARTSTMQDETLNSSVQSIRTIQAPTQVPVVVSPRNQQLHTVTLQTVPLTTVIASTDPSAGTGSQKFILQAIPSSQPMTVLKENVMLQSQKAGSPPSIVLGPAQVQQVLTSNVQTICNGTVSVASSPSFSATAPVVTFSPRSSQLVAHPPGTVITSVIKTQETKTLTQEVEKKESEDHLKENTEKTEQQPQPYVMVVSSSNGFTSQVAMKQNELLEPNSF
# Method in brief: as §1
# [5] = target: T4, EHF (Homo sapiens, UniProt Q9NZC4 1-300)
# T4 sequence: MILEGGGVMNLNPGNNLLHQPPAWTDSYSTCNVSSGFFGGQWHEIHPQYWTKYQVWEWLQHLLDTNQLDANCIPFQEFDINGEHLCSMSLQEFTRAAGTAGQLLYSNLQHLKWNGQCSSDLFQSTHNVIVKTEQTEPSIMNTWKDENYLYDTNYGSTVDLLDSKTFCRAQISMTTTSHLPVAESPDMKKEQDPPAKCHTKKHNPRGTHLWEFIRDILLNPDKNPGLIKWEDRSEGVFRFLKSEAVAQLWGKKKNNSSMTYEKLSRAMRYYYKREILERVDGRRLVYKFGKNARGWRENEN
# Method in brief: as §1
# [6] = target: T5, SPIC (Homo sapiens, UniProt Q8N5J4 1-248)
# T5 sequence: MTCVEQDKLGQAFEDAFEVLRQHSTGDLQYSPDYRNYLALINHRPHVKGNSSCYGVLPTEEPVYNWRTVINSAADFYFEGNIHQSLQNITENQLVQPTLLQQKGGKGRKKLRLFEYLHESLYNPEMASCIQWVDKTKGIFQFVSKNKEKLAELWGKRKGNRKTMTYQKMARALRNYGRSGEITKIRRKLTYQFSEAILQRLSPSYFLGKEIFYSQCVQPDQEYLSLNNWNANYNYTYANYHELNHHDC
# Method in brief: as §1
# [7] = target: ELF4 (Homo sapiens, UniProt Q99607 1-663)
# Chain of ELF4 (Q99607 whole entry): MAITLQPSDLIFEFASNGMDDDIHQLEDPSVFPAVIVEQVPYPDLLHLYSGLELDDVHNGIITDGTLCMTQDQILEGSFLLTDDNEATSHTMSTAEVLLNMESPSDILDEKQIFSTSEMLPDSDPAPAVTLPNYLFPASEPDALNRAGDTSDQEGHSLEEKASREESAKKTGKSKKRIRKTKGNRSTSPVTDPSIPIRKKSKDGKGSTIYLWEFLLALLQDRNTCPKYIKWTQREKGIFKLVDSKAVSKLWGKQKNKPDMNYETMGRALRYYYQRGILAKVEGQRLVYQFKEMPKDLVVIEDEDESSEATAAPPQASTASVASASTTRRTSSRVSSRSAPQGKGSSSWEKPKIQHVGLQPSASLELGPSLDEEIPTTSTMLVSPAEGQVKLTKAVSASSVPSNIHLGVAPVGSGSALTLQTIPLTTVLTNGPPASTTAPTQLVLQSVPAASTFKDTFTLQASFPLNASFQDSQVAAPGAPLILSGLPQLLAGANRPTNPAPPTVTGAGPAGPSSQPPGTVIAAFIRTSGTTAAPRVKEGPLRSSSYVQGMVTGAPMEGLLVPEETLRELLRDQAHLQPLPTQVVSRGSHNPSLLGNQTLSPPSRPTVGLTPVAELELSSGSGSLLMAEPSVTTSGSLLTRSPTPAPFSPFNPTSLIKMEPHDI
# Method in brief: as §1
# [8] = target: T6, ELK4 (Homo sapiens, UniProt P28324-2 1-405)
# T6 sequence: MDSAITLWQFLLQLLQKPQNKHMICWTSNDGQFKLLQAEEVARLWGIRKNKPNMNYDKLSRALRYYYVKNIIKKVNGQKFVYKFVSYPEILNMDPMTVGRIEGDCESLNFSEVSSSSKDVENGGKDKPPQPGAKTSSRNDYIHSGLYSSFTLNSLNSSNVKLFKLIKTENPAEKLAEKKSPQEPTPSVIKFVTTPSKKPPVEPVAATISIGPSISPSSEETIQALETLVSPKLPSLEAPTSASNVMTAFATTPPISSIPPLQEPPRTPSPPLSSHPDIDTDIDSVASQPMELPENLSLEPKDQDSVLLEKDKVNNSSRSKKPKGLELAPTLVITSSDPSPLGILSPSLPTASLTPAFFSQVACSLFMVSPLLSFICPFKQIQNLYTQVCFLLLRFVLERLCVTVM
# Method in brief: as §1
# [9] = target: T7, ETV2 (Homo sapiens, UniProt O00321 1-342)
# T7 sequence: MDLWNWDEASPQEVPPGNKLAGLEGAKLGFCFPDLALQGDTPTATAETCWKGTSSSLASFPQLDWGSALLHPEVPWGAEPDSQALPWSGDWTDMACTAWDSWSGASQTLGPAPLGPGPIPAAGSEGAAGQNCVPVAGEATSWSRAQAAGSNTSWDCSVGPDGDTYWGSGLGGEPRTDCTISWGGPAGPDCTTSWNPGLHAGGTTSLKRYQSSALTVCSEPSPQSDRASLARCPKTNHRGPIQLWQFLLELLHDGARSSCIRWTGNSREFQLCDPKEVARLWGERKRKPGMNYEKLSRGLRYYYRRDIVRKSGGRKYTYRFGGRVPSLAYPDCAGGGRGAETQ
# Method in brief: as §1
# [10] = target: T8, ELF3 (Homo sapiens, UniProt P78545 1-371)
# T8 sequence: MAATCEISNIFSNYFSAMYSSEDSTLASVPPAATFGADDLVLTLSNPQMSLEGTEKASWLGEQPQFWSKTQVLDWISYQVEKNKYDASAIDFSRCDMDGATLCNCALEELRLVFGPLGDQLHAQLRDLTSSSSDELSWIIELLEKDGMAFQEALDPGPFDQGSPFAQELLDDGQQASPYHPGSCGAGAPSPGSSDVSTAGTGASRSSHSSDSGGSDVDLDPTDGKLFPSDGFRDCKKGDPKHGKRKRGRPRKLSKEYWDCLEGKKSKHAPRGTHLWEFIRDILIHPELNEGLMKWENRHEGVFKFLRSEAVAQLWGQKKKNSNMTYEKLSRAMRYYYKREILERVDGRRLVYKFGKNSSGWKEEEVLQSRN
# Method in brief: as §1
# [11] = target: ETV1 (Homo sapiens, UniProt P50549 1-477)
# Chain of ETV1 (P50549 whole entry): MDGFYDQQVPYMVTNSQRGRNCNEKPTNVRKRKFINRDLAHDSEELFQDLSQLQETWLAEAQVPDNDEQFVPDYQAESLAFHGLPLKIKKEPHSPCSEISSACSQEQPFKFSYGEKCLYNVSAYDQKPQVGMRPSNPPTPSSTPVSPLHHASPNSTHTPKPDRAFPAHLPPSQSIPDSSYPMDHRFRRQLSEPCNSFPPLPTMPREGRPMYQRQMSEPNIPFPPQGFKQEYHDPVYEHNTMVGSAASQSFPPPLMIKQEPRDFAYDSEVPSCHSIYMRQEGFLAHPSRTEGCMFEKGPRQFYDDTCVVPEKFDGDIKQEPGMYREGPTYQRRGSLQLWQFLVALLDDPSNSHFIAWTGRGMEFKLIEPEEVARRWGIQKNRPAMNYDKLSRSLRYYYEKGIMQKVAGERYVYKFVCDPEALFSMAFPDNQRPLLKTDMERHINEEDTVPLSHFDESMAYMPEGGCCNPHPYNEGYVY
# Method in brief: as §1
# [12] = target: T9, ETV3L (Homo sapiens, UniProt Q6ZN32 1-361)
# T9 sequence: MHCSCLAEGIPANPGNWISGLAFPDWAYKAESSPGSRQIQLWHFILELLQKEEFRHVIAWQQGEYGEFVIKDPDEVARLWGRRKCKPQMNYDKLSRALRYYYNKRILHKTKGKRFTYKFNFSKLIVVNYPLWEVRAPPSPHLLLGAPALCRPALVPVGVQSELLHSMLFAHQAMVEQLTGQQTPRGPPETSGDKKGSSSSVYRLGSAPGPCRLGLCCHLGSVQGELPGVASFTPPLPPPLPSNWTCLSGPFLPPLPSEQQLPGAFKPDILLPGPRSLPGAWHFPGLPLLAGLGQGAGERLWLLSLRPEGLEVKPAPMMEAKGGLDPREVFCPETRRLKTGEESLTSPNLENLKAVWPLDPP
# Method in brief: as §1
# [13] = target: T10, ETS2 (Homo sapiens, UniProt P15036 1-469)
# T10 sequence: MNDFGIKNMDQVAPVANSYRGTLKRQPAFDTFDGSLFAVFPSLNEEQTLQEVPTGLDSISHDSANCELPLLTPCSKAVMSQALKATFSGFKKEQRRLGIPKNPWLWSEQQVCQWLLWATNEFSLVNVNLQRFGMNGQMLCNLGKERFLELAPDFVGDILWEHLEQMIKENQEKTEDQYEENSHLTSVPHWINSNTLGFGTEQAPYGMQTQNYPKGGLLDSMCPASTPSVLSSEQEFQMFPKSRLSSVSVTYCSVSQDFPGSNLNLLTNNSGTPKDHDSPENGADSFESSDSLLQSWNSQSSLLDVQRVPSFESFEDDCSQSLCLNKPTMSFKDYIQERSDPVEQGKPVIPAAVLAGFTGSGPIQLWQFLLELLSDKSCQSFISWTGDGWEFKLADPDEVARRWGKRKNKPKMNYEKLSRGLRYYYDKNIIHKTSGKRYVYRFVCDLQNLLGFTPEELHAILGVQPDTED
# Method in brief: as §1
# [14] = target: T11, ETV3 (Homo sapiens, UniProt P41162-2 1-143)
# T11 sequence: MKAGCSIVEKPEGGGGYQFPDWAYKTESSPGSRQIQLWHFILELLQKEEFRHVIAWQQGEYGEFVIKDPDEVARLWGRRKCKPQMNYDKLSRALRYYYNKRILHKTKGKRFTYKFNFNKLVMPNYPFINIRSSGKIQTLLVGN
# Method in brief: as §1
# [15] = target: ETV6 (Homo sapiens, UniProt P41212 1-452)
# Chain of ETV6 (P41212 whole entry): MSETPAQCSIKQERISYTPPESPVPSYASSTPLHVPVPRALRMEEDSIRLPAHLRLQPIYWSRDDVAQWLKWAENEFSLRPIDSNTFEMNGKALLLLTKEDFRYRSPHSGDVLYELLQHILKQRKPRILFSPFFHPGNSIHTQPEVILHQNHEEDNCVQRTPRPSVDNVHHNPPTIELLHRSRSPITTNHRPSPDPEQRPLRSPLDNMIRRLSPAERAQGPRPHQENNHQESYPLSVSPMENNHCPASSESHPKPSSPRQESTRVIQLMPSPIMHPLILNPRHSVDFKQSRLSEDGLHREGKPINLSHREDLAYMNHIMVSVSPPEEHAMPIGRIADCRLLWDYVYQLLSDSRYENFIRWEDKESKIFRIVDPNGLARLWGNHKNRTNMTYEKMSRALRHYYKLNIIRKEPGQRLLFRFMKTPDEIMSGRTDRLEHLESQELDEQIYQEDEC
# Method in brief: as §1
sequence,measurement,setting,value
CCCCAG,binding signal,[1],"1.07 fold enrichment (6-mer frequency, TF over GST control)"
same,binding signal,[2],"1 fold enrichment (6-mer frequency, TF over GST control)"
same,binding signal,[3],"1.05 fold enrichment (6-mer frequency, TF over GST control)"
same,binding signal,[4],"1.04 fold enrichment (6-mer frequency, TF over GST control)"
same,binding signal,[5],"1 fold enrichment (6-mer frequency, TF over GST control)"
same,binding signal,[6],"1.14 fold enrichment (6-mer frequency, TF over GST control)"
same,binding signal,[7],"1.04 fold enrichment (6-mer frequency, TF over GST control)"
same,binding signal,[8],"1.24 fold enrichment (6-mer frequency, TF over GST control)"
same,binding signal,[9],"1.04 fold enrichment (6-mer frequency, TF over GST control)"
same,binding signal,[10],"1.16 fold enrichment (6-mer frequency, TF over GST control)"
same,binding signal,[11],"1.11 fold enrichment (6-mer frequency, TF over GST control)"
same,binding signal,[12],"1.11 fold enrichment (6-mer frequency, TF over GST control)"
same,binding signal,[13],"1.04 fold enrichment (6-mer frequency, TF over GST control)"
same,binding signal,[14],"1.07 fold enrichment (6-mer frequency, TF over GST control)"
same,binding signal,[15],"1.03 fold enrichment (6-mer frequency, TF over GST control)"
